In PubChem BioAssay AID583 (Sanford-Burnham Center for Chemical Genomics, 2007):
“And” between values parts separate entries of the source, which are not always exact repeats. Equal values may be shown once. In all, about 140,000 compounds went through this assay and about 80 (0.06%) were called active. What follows is part of a selection rich in actives, with near analogues and random picks from the rest. Values without a mark were called inactive. No stated cut-off is given here; in the data, active means displacement above about 50%; inactive means the rest.

Target: Heat shock 70 kDa protein 1A (Homo sapiens) (UniProt P0DMV8)
Sequence (P0DMV8 whole entry, looked up): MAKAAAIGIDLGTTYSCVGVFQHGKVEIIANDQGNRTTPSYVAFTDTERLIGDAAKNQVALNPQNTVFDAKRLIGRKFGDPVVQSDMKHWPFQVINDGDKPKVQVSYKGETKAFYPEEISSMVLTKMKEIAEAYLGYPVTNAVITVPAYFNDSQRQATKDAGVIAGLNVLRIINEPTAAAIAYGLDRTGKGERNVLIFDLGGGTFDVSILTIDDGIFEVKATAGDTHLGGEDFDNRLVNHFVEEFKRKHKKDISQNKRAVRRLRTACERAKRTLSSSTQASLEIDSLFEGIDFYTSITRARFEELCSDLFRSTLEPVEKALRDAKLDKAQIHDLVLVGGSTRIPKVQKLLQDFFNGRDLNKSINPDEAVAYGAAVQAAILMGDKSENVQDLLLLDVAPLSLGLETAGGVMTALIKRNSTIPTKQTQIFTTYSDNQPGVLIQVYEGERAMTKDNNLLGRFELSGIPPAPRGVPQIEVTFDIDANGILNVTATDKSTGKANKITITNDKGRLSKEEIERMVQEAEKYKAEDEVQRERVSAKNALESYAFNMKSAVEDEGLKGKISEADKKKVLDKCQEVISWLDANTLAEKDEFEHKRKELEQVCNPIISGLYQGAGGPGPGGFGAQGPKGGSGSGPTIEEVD
Assay: Hsp70 inhibitors, probe displacement, primary screen, biochemical, fluorescence polarization (AID 583);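 further: plate controls were vehicle for no effect and reference ligand for full effect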
Conditions: mP, at 20 µM, hits give high values

Compound | displacement
O=C(CN(Cc1ccco1)C(=O)CNS(=O)(=O)c1ccccc1)NC1CCCCC1 | 5.9%
CCOC(=O)C(=O)Nc1ccc(C(N)=O)cc1 | -0.8%
CC(C)c1ccc(-c2nc(N)c3c(=O)oc4ccccc4c3n2)cc1 | 0.4%
CCOc1cc(/C=C2/SC(=S)NC2=O)cc(Cl)c1OCc1ccc(Cl)cc1Cl | 4.9%
Cc1ccc(C)n1-c1cc(C(=O)O)ccc1O | 27%
CCN1CCN(P2(=O)C=C(c3ccccc3)OC(c3ccccc3)=C2)CC1 | 1.1%
O=C1CC(c2ccccc2)c2ccc(O)cc2O1 (stereo unspecified) | 2.6%
Cc1c(Cl)cccc1N=C1NC(=O)/C(=C/c2ccc(O)c([N+](=O)[O-])c2)S1 | 13.2%
NC1=NC(=O)/C(=C/c2ccc(-c3ccc([N+](=O)[O-])cc3Br)o2)S1 | 44.5%
NC(=O)CN1CCOCCN(CC(N)=O)CCOCC1 | -5%
CCOc1ccc(-c2cc(OCC)c3c(C)oc(C)c3c(=[O+]CC)c2)cc1 | -5.4%
Cc1cc(N)ccc1-n1c(C)ccc1C | -2.7%
CCc1nnc(SCC(=O)N2CCCc3ccccc32)nc1CC | 0.4%
C=CCN1C(=O)/C(=C\c2ccc(OCc3ccccc3Cl)cc2)SC1=S | 56.5% (active)
C=CCN1C(=O)/C(=C\c2ccc(I)o2)C(=O)NC1=S | 0.9%
O=C1NC(=O)/C(=C/c2c(F)cccc2Cl)S1 | 4.2%
N#CCOc1ccccc1/C=N/c1sc2c(c1C#N)CCCC2 | -0.5%
COc1ccc(C(=O)Nc2ccc(S(=O)(=O)NC(C)=O)cc2)cc1[N+](=O)[O-] | 3.6%
COC(=O)c1cc(C#N)c(SCc2ccccc2)nc1C | -5%
O=C(O)c1cccc(N2C(=O)c3ccc4c5c(ccc(c35)C2=O)CC4)c1 | 70% (active)
O=C(NC1CC2CCCC(C1)N2C(=O)NC1CCCCC1)c1ccccc1 (stereo unspecified) | 0.4%
CCOC(=O)C(=O)Nc1ccc(F)cc1 | 5.5%
COc1ccc(N2C(=O)NC(=O)/C(=C\c3cccc(OC)c3OC)C2=O)cc1 | -4.3%
Cc1cc(Br)cc2c(N=Nc3cccc4cccnc34)c(O)n(C)c12 | 3.2%

Compound | displacement
O=C1NC(=S)S/C1=C/c1cc(Br)ccc1OCc1ccccc1Cl | 4.3%
O=c1ccc(Oc2nc(N3CCOCC3)nc(N3CCOCC3)n2)nn1-c1ccccc1 | 6.5%
CC(Sc1ccc2nnc(-c3ccc(F)cc3)n2n1)C(=O)O (stereo unspecified) | -5.3%
O=C(O)CCN1C(=O)/C(=C/c2ccc(-c3ccc([N+](=O)[O-])cc3)o2)SC1=S | 1.7%
O=[N+]([O-])c1ccc(O)c(-c2cc(C(F)(F)F)nc(-c3ccccc3)n2)c1 | 4.6%
O=C(N/N=C/c1ccccc1OCc1ccccc1)c1ccccc1O | 6%
Cc1cc(C)n(Cc2ccc(C(=O)O)cc2)n1 | -8.4%
CCOC(=O)c1c(C)nc(-c2ccccc2)nc1NC(=O)c1ccccc1 | -1.8%
Cc1c(O)ccc2c1oc(=O)c1ccccc12 | 2.3%
CC(=O)NS(=O)(=O)c1ccc(NC(=O)c2ccc([N+](=O)[O-])cc2)cc1 | 6.8%
COc1cccc(OCCOc2c(Cl)cc(/C=C3/SC(=S)NC3=O)cc2OC)c1 | 0.2%
CC(=O)OC(/C(O)=C(\C#N)c1nc2ccccc2[nH]1)c1ccccc1 (stereo unspecified) | -1.2%
CCOc1cccc(=O)c2c(C)oc(C)c12 | 28% and 19.3%
Cc1ccc(NC(=O)CSc2nnc(-c3ccccc3Br)o2)cc1C | -2.9%
CC(=O)NS(=O)(=O)c1ccc(NC(=O)c2ccccc2F)cc1 | 6%
CC(=O)C(C(C)=O)c1c(Cl)c(O)c(O)c2c(C(=O)c3ccccc3)coc12 | 1%
Cc1c(NC(=O)c2ccccc2[N+](=O)[O-])cccc1-c1nc2cc(Cl)ccc2o1 | 60.1% (active)
O=C1NN(c2ccc(Cl)cc2)C(=O)/C1=C\c1ccc(-c2cccc(C(=O)O)c2)o1 | 16.5%
CC(=O)C1=C(C)NC(SCC(N)=O)=C(C#N)C1c1cccnc1 (stereo unspecified) | -1.1%
Cc1ccc(C)n1-c1cc(C(=O)O)ccc1Cl | 89.5% (active)
O=C(c1ccc(N2CCN(C(=O)c3ccccc3Br)CC2)cc1)c1cccc(F)c1 | 83.6% (active)
Cc1c(NS(=O)(=O)c2cc(Cl)ccc2Cl)cccc1[N+](=O)[O-] | -2.4%
COc1cc(/C=C2/SC(=S)NC2=O)cc(Cl)c1OCc1cccc2ccccc12 | 99.9% (active)
O=C1NC(=O)N(c2ccc(Br)cc2)C(=O)/C1=C\C=C\c1ccco1 | -7.2%

Compound | displacement
COCCOC(=O)c1ccc(NC(=O)COc2cc(C)c(Cl)c(C)c2)cc1 | 0.2%
Cc1cc(=O)[nH]c(SCC(=O)Nc2ccc(S(N)(=O)=O)cc2)n1 | 4.4%
Cc1csc(NC(=O)c2ccc([N+](=O)[O-])cc2Cl)n1 | 5.8%
O=C(Nc1cccc2nsnc12)c1ccc(Cl)cc1Cl | 3.7%
Cc1c(C(=O)O)cccc1-n1c(=O)c2cc3c(=O)n(-c4cccc(C(=O)O)c4C)c(=O)c3cc2c1=O | -1.1%
O=C1NC(=S)N/C1=C\c1ccc(-c2cc([N+](=O)[O-])ccc2Br)o1 | 51.2% (active)
Cc1ccc([N+](=O)[O-])cc1-c1ccc(/C=C(\C#N)C(=O)NCc2ccco2)o1 | 75.7% (active)
CCOC(=O)c1[nH]cnc1C(=O)NCc1ccccc1 | 88.8% (active)
O=C1c2cccc3cccc(c23)C(=O)N1c1ccc2c(c1)OCO2 | -2.6%
CN(c1ccc(C(=O)NC2CC2)cc1)S(=O)(=O)c1ccccc1 | 0.5%
CCOC(=O)C(=O)Nc1ccc(NC(C)=O)cc1 | 56.6% (active)
CCOc1cc(C2Nc3ccc4ccccc4c3C3=C2CC(C)(C)CC3=O)ccc1O (stereo unspecified) | 2.3%
C=CCn1c2ccccc2c2nnc(SCC(=O)Nc3sc4c(c3C#N)CCCC4)nc21 | -2%
Nc1ccc(S(=O)(=O)O)c2cccc(S(=O)(=O)O)c12 | 6.4%
Cc1nc(=O)c(-c2ccccc2)c(C)n1-c1ccc(O)c(C(=O)O)c1 | -3.3%
COc1cc(/C=C2/SC(=S)NC2=O)cc(Cl)c1OCc1ccc(Cl)cc1Cl | 94.8% (active)
N#Cc1c2c(c(NCCCN3CCOCC3)n3c1nc1ccccc13)CCC2 | 3.4%
O=C(c1ccc(N2CCN(C(=O)c3ccccc3F)CC2)cc1)c1cccc(F)c1 | -2.9%
CC1(C)C2CCC1(C)C(NC(=O)C1CC3c4ccccc4C1c1ccccc13)C2 (stereo unspecified) | 1.1%
CC(C)Oc1c(I)cc(I)cc1/C=C(/C#N)c1nc2ccccc2[nH]1 | -0.1%
O=C1NC(=O)N(c2ccccc2F)C(=O)/C1=C/c1ccc(OCc2cccc(C(=O)O)c2)cc1 | 0.2%
O=C1N=c2ccccc2=C1c1s/c(=N/N=C2/C(=O)Nc3ccccc32)n(-c2ccc(O)cc2)c1O | 93.6% (active)
Cc1ccc2c(c1)C1C=CCC1C(C(=O)O)N2 (stereo unspecified) | 38.6%
O=[N+]([O-])c1cc(NS(=O)(=O)Cc2ccccc2)ccc1F | 3.6%

Compound | displacement
O=c1nc(/C=C/c2cc([N+](=O)[O-])ccc2Cl)cc(C(F)(F)F)[nH]1 | 3.5%
Cc1ccccc1-n1c(O)c(C=C2C=CC=N2)c(=O)[nH]c1=S | 44.3%
CC(NC(=O)c1c(NC(=O)c2ccco2)sc2c1CCCCC2)c1ccccc1 (stereo unspecified) | -6%
C=CCN1C(=O)/C(=C\c2ccc([N+](=O)[O-])o2)C(=O)NC1=S | 95.9% (active)
NC(=O)c1ccc(NC(=O)Cc2ccc(Cl)cc2)cc1 | -3.6%
Cc1cc(NC(=O)CN2CCN(c3ccccc3F)CC2)nc2c1c(=O)oc1ccccc12 | 1.7%
Cc1ccc(C)c(S(=O)(=O)Nc2ccc3sc(C)nc3c2)c1 | -3.2%
Cc1ccc(C)n1-c1ccc(OCC(=O)O)cc1 | 62.2% (active)
Cc1ccc(-c2ccccc2)n1-c1ccc(Cl)c(C(=O)O)c1 | -4%
O=C1N=C(N=Nc2c(O)[nH]c3ccccc23)S/C1=C/c1ccc(Br)cc1 | 82.1% (active)
COc1ccc(N2C(=O)C3C(C2=O)N2CCCN2C3c2ccc(Cl)cc2)cc1 (stereo unspecified) | 2.3%
Oc1c(Cl)cc(Cl)cc1Sc1cc(Cl)cc(Cl)c1O | 7.6%
COc1ccc(Cn2c3nc4ccccc4nc3c3c(=O)n(Cc4ccco4)cnc32)cc1 | -6%
N#C/C(=C\c1ccc(-c2ccc(C(=O)O)cc2)o1)C(=O)NCc1ccco1 | -4.4%
CCOc1ccc(N2C(=O)/C(=C/c3ccc(N(CC)CC)o3)C(=O)NC2=S)cc1 | -73.8%
CCN(CC)C(=O)CSc1nnc(CCN)o1 | -0.4%
O=C(NCc1ccc2c(c1)OCO2)C1COc2ccccc2O1 (stereo unspecified) | 3.3%
CC1=C(C(=O)Nc2ccccc2C)C(c2ccc(C)o2)N2C(=O)CSC2=N1 (stereo unspecified) | 1.1%
COc1ccc(CCNC(=O)CSc2nc3ccccc3o2)cc1OC | 0.2%
NC(=O)c1c(NC(=O)CCN2C(=O)c3ccccc3C2=O)sc2c1CCC2 | -3.3%
Cc1ccc(C)n1-c1ccc(C(=O)O)c(Cl)c1 | 33.7%
COc1ccc2c(c1)C1C=CCC1C(C(=O)O)N2 (stereo unspecified) | 31.6%
Cc1cc(N2C(=O)NC(=O)/C(=C\c3ccco3)C2=O)ccc1Br | 40.3%
O=C(O)CCCCCN1C(=O)/C(=C2/C(=O)N(CC(=O)O)c3ccccc32)SC1=S | 5.6%
